# Screening data: PubChem BioAssay, National Center for Advancing Translational Sciences (NCATS)
# Most compounds without a hit are left out; they make up all but 7.3% or so of the library.
# ELG1 genotoxic = inducers of genotoxicity in HEK293T ELG1-luciferase cells. HEK293T ELG1-luciferase reporter, luminescence, 16 h. 330,000 tested, 1.3% active. Potency, µM (top dose mostly 46 µM), for inactives: at the highest dose activity change, positive = activation, usual class: activators; further: % of control where 0% means no effect; nearly all actives have a fitted effect of over 60% in size
#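 ELG1-luciferase HEK293T cells, 2,000/well; compound pinned in; 16 hr, 37 °C, 5% CO2; ONE-Glo, 30 min RT; luminescence on CCD imager.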
# SMN2 splice enh = enhancers of SMN2 splice variant expression; HEK293 SMN2-luciferase splicing reporter, luminescence, 30-36 h; Potency, µM (titrated, usually from 46.1 µM), for inactives: at the highest dose activity change, positive = activation, usual class: activators; 210,000 tested, 2.8% active; AID 1458; further: % of control where 0% means no effect; nearly all actives have a fitted effect of over 55% in size
#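 HEK293 cells carry an SMN2 […]–luciferase reporter in which exon 7 inclusion puts luciferase in frame. Cells were plated 10-12 h before compound addition, then incubated 30-36 h at 37C. ONE-Glo luminescence was read; sodium butyrate at 4.5 mM final served as control.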
# Rab9 prom act = activators of Rab9 promoter | Huh7 Rab9 promoter-luciferase reporter, luminescence, 24 h | Potency, µM (doses to about 9.22 µM), without a hit: at the top dose activation, negative = inhibition, usual class: activators | AID 485297 | 320,000 tested, 2.8% active; further: % of control where 0% means no effect; nearly all actives have a fitted effect of over 60% in size
#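 Stable Rab9-luc Huh7, 1500 cells/well, 2 h settle; cmpd in DMSO, 24 h, 37 °C/5% CO2; luciferase reagent 10 min RT; luminescence.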
# FLuc modulator = inhibits or activates purified firefly luciferase, miR-21 counter-screen | purified FLuc, Km substrates, luminescence inhibition | Potency, µM (top dose mostly 57.5 µM), without a hit: top-dose activity change, negative = inhibition, actives largely listed as inhibitors | P08659 | 360,000 tested, 6.9% active;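 further: plate controls were vehicle for no effect and reference inhibitor for full effect; nearly all actives have a fitted effect of over 55% in size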
# Target sequence (P08659 whole entry, looked up): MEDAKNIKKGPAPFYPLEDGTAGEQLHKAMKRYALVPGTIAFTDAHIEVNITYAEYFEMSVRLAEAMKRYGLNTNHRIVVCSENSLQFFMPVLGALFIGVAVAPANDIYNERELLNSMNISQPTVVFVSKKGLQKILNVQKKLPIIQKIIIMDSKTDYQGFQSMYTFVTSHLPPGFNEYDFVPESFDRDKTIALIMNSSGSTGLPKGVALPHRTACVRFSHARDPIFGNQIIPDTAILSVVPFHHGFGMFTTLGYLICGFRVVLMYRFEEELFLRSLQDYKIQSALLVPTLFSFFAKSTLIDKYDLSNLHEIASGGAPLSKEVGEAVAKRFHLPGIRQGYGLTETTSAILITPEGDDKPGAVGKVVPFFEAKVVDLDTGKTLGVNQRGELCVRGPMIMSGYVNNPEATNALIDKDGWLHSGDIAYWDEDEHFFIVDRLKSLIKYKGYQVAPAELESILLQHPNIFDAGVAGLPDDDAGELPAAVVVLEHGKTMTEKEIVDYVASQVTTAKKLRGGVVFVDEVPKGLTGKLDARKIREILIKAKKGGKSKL
#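 Purified P. pyralis luciferase (10nM final) with 10uM D-luciferin and 10uM ATP (Km levels) in 50mM Tris acetate pH 7.5, 10mM Mg acetate, 0.01% Tween-20, 0.05% BSA; qHTS 6-point titration, ~60 µM downward; luminescence read.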
# NPC1 prom act = activates the NPC1 promoter. Huh7 NPC1 promoter luciferase reporter, 24 h. Potency, µM (top dose mostly 9.22 µM), inactives show top-dose activation, hits mostly activators. 320,000 tested, 2.4% active. AID 485313; further: % of control where 0% means no effect; nearly all actives have a fitted effect of over 60% in size
#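 Stable NPC1-promoter luciferase Huh7 line; cpd (DMSO) 24 h, 37 °C, 5% CO2; Amplite luciferase reagent 10 min RT; luminescence readout. qHTS format.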
# KinaseGlo FLuc = blocks Kinase-Glo luciferase, a counter-screen artifact; 200,000 tested, 0.28% active; Potency, µM (highest dose often 38.3 µM), inactives show at the top dose activity change, negative = inhibition, usual class: inhibitors; Kinase-Glo luciferase, ATP luminescence, 8 min; Q27757; further: on the % scale 0 is the no-effect control and ±100 the full control effect; nearly all actives have a fitted effect of over 60% in size
#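 Compound is pinned into ATP-containing buffer (10 uM ATP, imidazole pH 7.2, 7 mM MgCl2). Kinase-Glo luciferase reagent is then added. Light output is recorded following an 8-min room-temperature incubation.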
# * hit, by the source's call; ? = inconclusive; . = not tested or not shown; [ ] = dose if it differs, or a comment. The call rests on the fitted dose curve; in most records, active means well fitted curve in the direction sought with a large enough effect; inconclusive means small, poorly fitted or top-dose-only effect, or another doubt; inactive means no such curve, though single readings can be large; an effect the other way counts as inactive or inconclusive. Potency means the concentration at half of the fitted maximal effect.
SMILES,ELG1 genotoxic,SMN2 splice enh,Rab9 prom act,FLuc modulator,NPC1 prom act,KinaseGlo FLuc
COc1ccc(C/C(=N\OC(C)=O)c2ccc(OC)cc2)cc1,1%,.,15%,0.6µM*,14%,.
O=c1nc(/C=C/c2ccc(Cl)cc2Cl)cc(C(F)(F)F)[nH]1,-4%,.,0%,11µM*,1%,.
CN1C(=O)C(=Cc2ccc(N3CCOCC3)c([N+](=O)[O-])c2)C(=O)N(C)C1=O,6%,-6%,-6%,?,-2%,1%
Cc1nc2ccc(NC(=O)C3COc4ccccc4O3)cc2s1 (stereo unspecified),?,.,?,12µM*,?,.
COC(=O)c1ccc(-n2c(C)nc3ccccc3c2=O)cc1,0%,-9%,-6%,2%,2%,-3%
O=P1(NCCCl)OCCCN1CCCl (stereo unspecified),-4%,-13%[20.6 µM],1%,0%,6%,0%[17.1 µM]
CC1=C/C(=N\NC(=S)NCCc2ccccc2)CC(C)(C)C1,13%,?,29%,21µM*,25%,3%
COc1ccc(-n2nc(C(=O)NCC(=O)N3CCC4(CC3)OCCO4)c3ccccc3c2=O)cc1,?,.,?,1.1µM*,?,.
C#CC(CC)(CC)NC(=O)Nc1ccc(OCC)cc1,2%,13%,-1%,-16%,0%,-1%
NC(Cc1nc2ccccc2[nH]1)c1ccc(Cl)cc1 (stereo unspecified),13µM*,.,?,11µM*,14%,.
O=C(Nc1ccc2c(c1)OCO2)c1cn(Cc2ccc(F)cc2)nn1,14%,17%,22%,?,29%,-5%
Cc1ccc(-c2nc(N3CCOCC3)s[n+]2-c2ccccc2)cc1,?,22%,24%,9.5µM*,8%,-2%
O=C(CN1CCN(c2ccccc2F)CC1)Nc1cccnc1Cl,0%,-2%,-2%,-5%,-1%,-1%
Cc1nc(Cl)sc1C(=O)Nc1ccc2ccccc2c1,?,13µM*,?,7.6µM*,14%,-2%
Cc1cccc(Cn2cccc(C(=O)Nc3nc4ccccc4s3)c2=O)c1,.,.,.,6µM*,.,.
Cc1cc(C(=O)Nc2ccccc2)nn1C(C)(C)C,?,.,2.2µM*,6.7µM*,2.2µM*,.
Brc1ccc(-c2csc(N3CCCCC3)n2)cc1,.,.,5%,9.5µM*,1%,.
CC(=O)C(Sc1ncnc2c1nnn2-c1ccc(F)cc1)C(=O)N(C)C (stereo unspecified),6%,?,28%,?,-3%,-2%
O=C(Nc1ccon1)c1cccn(Cc2cccc(Cl)c2)c1=O,.,.,.,1%,.,.
Cn1c(O)c(/C=C2\C=Nc3ccccc32)c(=O)n(C)c1=O,0%,.,3%,-5%,-3%,.
COc1ccc(N2C(=O)/C(=C/C=C/c3ccccc3[N+](=O)[O-])C(=O)NC2=S)cc1,-1%,-7%,1%,24µM*,-1%,2%
O=C1NC(=O)N(c2cccc(Cl)c2)C(=O)/C1=C\c1ccc(Sc2nc3ccccc3[nH]2)o1,0%,7%,-1%,24µM*,-2%,-7%
CCc1nn(CC(=O)N2CCC3(CC2)OCCO3)c(=O)c2cccn12,0%,.,-1%,4%,-2%,.
Cc1ccc(-c2cc(NC(=O)c3ccccc3)on2)cc1,?,.,2.2µM*,2.4µM*,?,.
Nc1ncnc2c1ncn2[C@@H]1O[C@H](COP(=O)(O)OP(=O)(O)OP(=O)(O)O)[C@H]2OC3(O[C@H]21)C([N+](=O)[O-])=CC(=[N+]([O-])[O-])C=C3[N+](=O)[O-] (stereo partly specified),.,.,.,.,.,2.8µM*
SMILES,ELG1 genotoxic,SMN2 splice enh,Rab9 prom act,FLuc modulator,NPC1 prom act,KinaseGlo FLuc
Cc1ccc(-c2nnc(Nc3ccc(OC(F)(F)Cl)cc3)c3ccccc23)cc1S(=O)(=O)NC(C)(C)CO,.,16%,.,5.4µM*,.,.
CN(C)c1ccc(/C=C2/C(=N\O)C3CCN2CC3)cc1,?,.,2.8µM*,19µM*,?,.
COc1ccc(-n2nc(C(=O)NCC(=O)N3CCC4(CC3)OCCO4)c3ccccc3c2=O)cc1Cl,12%,.,?,1.2µM*,?,.
CN(C)C(=O)Oc1ccc(-c2cn3cc(Cl)ccc3n2)cc1,?,8.9µM*,0.4µM*,0.95µM*,0.71µM*,14µM*
CCOc1cccc(N2C(=O)/C(=C/c3ccco3)C(=O)NC2=S)c1,4%,.,-9%,21µM*,-1%,.
CCC(=O)Nc1ccc(C(=O)OCc2ccccc2Cl)cc1,15%,-14%,?,19µM*,?,-1%
Cc1cc(/C=C2/C(=O)NC(=O)N(c3ccc(Br)cc3)C2=O)c(C)n1C,4%,.,-33%,-2%,1%,.
O=c1[nH]c(=O)n(Cc2ccco2)c(O)c1C=NC1CC1,-3%,-21%,-1%,6%,1%,-5%
Cc1cc(NC(=O)c2noc3c2CCCCC3)no1,?,?,?,15µM*,?,1%
CCNCC(O)c1cccc(O)c1 (stereo unspecified),0%,.,-7%,8%,-3%,.
COc1cccc(N2C(=O)/C(=C/c3ccc(C)o3)C(=O)NC2=S)c1,2%,.,9%,15µM*,1%,.
CN(C)c1cc[n+](CC(O)C[n+]2ccc(N(C)C)cc2)cc1,2%,.,-4%,2%,0%,.
O=C1c2ccccc2C(=O)N1Cc1nc(-c2ccccc2)no1,1%,10%,-1%,?,-1%,-1%
Nc1cc2nc3ccccc3nc2cc1N,11%,.,28%,19µM*,?,.
O=c1[nH]c(=O)n(-c2cccc(F)c2)c(O)c1/C=C1\C=Nc2ccccc21,4%,.,7%,-7%,6%,.
Cc1oc(/N=C/c2ccc3c(c2)OCO3)c(C#N)c1C,?,0%,13%,1.7µM*,-3%,-16%
Cc1ccc(-c2nn3c(C)nnc3c3ccccc23)cc1S(=O)(=O)NCCO,?,?,0%,0%,-1%,-1%
O=c1[nH]c(=O)n(-c2ccccc2)c(O)c1/C=C/C=Nc1ccccc1,1%,-3%,4%,0%,1%,1%
C[C@]12CCC3C(CC[C@H]4C[C@@H](O)CC[C@]34C)C1C[C@@H](N)[C@@H]2O (stereo partly specified),-3%,.,.,.,.,.
CN(C)C(=O)Oc1c(Cl)cc(Cl)c2ccccc12,2%,2%,12%,0%,-2%,-4%
COc1ccccc1CN1CCN(C(=O)COc2ccccc2)CC1,0%,-7%,-2%,-2%,2%,3%
CCCSc1ccc2nc(NC(=O)OC)[nH]c2c1,-1%,?,17%,3µM*,24%,-7%
Cc1ccc(C(=O)Nc2nc3ccccc3n2CCN2CCCC2)cc1,4.6µM*,.,?,11µM*,15%,.
C=CCn1c(O)c(Cc2ccc(OCC)cc2)c(=O)[nH]c1=O,-1%,.,21%,-3%,-1%,.
Cc1ccc(/C=C2/Sc3ccc(C(=O)N4CCC5(CC4)OCCO5)cc3NC2=O)cc1,-6%,.,-2%,15µM*,-3%,.
